Data reported in the supplement of paper PMC10981050.
Values joined by “and” are separate entries in the source; they are usually repeats but may differ in a detail not shown here. Identical values can stand only once. Counter-ions that a name gives are not always drawn.

How the values were obtained:
Assay in all cases: cell viability relative to vehicle control; higher = less cytotoxic
Conditions in all cases: 10 µM
K562 = tested on: K562
How it was run: (§1)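 CRISPR-edited SRSF2 P95 mutant and isogenic wild-type clones of four leukaemia lines were screened against Selleck bioactive, kinase and epigenetic probe libraries, with identity-inconsistent compounds removed. Compounds were acoustically dispensed into 384-well plates at a single 10 µM dose, with 2000 cells in 50 µL medium per well. After 48 h, supernatant was removed and CellTiter-Glo luminescence was read. Viability was expressed as percent of the on-plate DMSO vehicle control, analysed in Genedata Screener.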

MARIMO = tested on: MARIMO
How it was run: as §1

MOLM14 = tested on: MOLM14
How it was run: as §1

OCI-AML2 = tested on: OCI-AML2
How it was run: as §1

Row | Structure (SMILES) | cell viability (K562; SRSF2 genotype: SRSF2 P95H/wt) | cell viability (K562; SRSF2 genotype: SRSF2 wt/wt) | cell viability (MARIMO; SRSF2 genotype: SRSF2 P95H/wt) | cell viability (MARIMO; SRSF2 genotype: SRSF2 wt/wt) | cell viability (MOLM14; SRSF2 genotype: SRSF2 P95H/wt) | cell viability (MOLM14; SRSF2 genotype: SRSF2 wt/wt) | cell viability (OCI-AML2; SRSF2 genotype: P95H/wt) | cell viability (OCI-AML2; SRSF2 genotype: wt/wt)
1 | N[C@@H](Cc1cc(I)c(Oc2cc(I)c(O)c(I)c2)c(I)c1)C(=O)O [L-Thyroxine] | 87.7% and 96.4% | 101% | 106% | 114% | 98.8% | 106% | 102% | 114%
2 | COc1ccc(COc2ccc(Cc3cnc(N)nc3N)cc2OC)cc1 | 83.8% and 84% | 80% | 84% | 92.8% | 86.6% | 88.3% | 66% | 70.3%
3 | NC(=O)N1c2ccccc2CC(=O)c2ccccc21 [Oxcarbazepine] | 89% and 97.3% | 94.8% | 85.3% | 99.1% | 73.4% | 92.3% | 86% | 86.9%
4 | COc1cc(C=O)ccc1O [Vanillin] | 94.2% and 102% | 99.7% | 102% | 105% | 103% | 102% | 105% | 97.5%
5 | COC(=O)C1=CO[C@@H](O[C@@H]2O[C@H](CO)[C@@H](O)[C@H](O)[C@H]2O)[C@H]2[C@@H]1C(=O)C[C@@H]2C [Verbenalin] | 104% and 98.5% | 104% | 99.9% | 100% | 110% | 103% | 98.4% | 100%
6 | Cc1ccc(C(=O)N(CCCN)[C@@H](c2nc3cc(Cl)ccc3c(=O)n2Cc2ccccc2)C(C)C)cc1 | 0.81% and 1.13% | 0.6% | 0.37% | 0.68% | 0.2% | 0.34% | 0.16% | 0.25%
7 | O=C(O)COc1nn(Cc2ccccc2)c2ccccc12 [Bendazac] | 103% and 104% | 108% | 106% | 111% | 103% | 106% | 111% | 115%
8 | CCN1CCN(Cc2ccc(C(=O)Nc3ccc(C)c(Oc4ccc5c(c4)CC(=O)N5)c3)cc2C(F)(F)F)CC1 | 4.41% and 19.5% | 9.71% | 70.5% | 82.1% | 46.6% | 45% | 45% | 44.8%
9 | CN(C)CC/C=C1/c2ccccc2COc2ccc(CC(=O)O)cc21 [Olopatadine hydrochloride (Opatanol)] | 105% and 106% | 102% | 101% | 114% | 107% | 104% | 95.4% | 105%
10 | CN1CCN2c3ncccc3Cc3ccccc3C2C1 (stereo unspecified) [Mirtazapine (Remeron, Avanza)] | 101% and 92.3% | 88.7% | 93.2% | 96.8% | 92.3% | 97.4% | 95.9% | 96.5%
11 | Cc1[nH]c2ccccc2c1C1=C(NCCc2ccc(F)cc2)C(=O)N(C)C1=O | 97% and 105% | 102% | 94.9% | 100% | 99.4% | 105% | 100% | 89.8%
12 | O=C(/C=C/N1C[C@H]2C[C@@H]1CN2c1ccccn1)c1ccccc1O | 93.1% and 98% | 97.1% | 95.5% | 96.5% | 102% | 99.2% | 104% | 105%
13 | COc1ccc(C(=O)CC2(O)C(=O)Nc3c(Cl)ccc(Cl)c32)cc1 (stereo unspecified) | 16.2% and 28.8% | 27.4% | 7.08% | 8.57% | 6.9% | 2.04% | 4.82% | 10.3%
14 | N[C@@H]1CCCN(c2c(/C=C3\SC(=O)NC3=O)cccc2-c2ccccc2)C1 | 82.5% and 88.2% | 81.1% | 83.9% | 93% | 90.8% | 105% | 78.6% | 75.1%
15 | CCOC(=O)O[C@]1(C(=O)OCCl)CC[C@H]2[C@@H]3CCC4=CC(=O)C=C[C@]4(C)[C@H]3[C@@H](O)C[C@@]21C [Loteprednol etabonate] | 93.6% and 104% | 98% | 92.1% | 98.5% | 96.3% | 97.2% | 111% | 114%
16 | O=c1ccc2ccc(O)c(O)c2o1 [Daphnetin] | 79.5% and 82.3% | 83.5% | 75.2% | 89% | 84.4% | 93.2% | 81.4% | 86.2%
17 | CC1(C)OCCn2c1nc1c(N3CCOCC3)nc(-c3cnc(N)nc3)nc12 | 47.1% and 53.8% | 55% | 45.7% | 36% | 27.3% | 23.9% | 11.2% | 19.6%
18 | CCCCc1nc(C)c(CC(=S)N(C)C)c(=O)n1Cc1ccc(-c2ccccc2-c2nnn[nH]2)cc1 [Fimasartan] | 100% and 107% | 106% | 108% | 109% | 101% | 103% | 106% | 93.1%
19 | CCC1(c2ccccc2)C(=O)NCNC1=O [Primidone (Mysoline)] | 113% and 104% | 107% | 106% | 114% | 102% | 107% | 98% | 110%
20 | CCCCN(Cc1ccc(C(=O)NO)cc1)C(=O)Nc1ccccc1 [Nexturastat A] | 23.9% and 35.1% | 45.5% | 6.74% | 21% | 7.82% | 2.04% | 3.08% | 7.67%
21 | C[C@H](CC[C@@H](O[C@@H]1O[C@H](CO[C@@H]2O[C@H](CO)[C@@H](O)[C@H](O)[C@H]2O)[C@@H](O)[C@H](O)[C@H]1O[C@@H]1O[C@H](CO)[C@@H](O)[C@H](O)[C@H]1O)C(C)(C)O)[C@H]1CC[C@@]2(C)[C@@H]3CC=C4[C@@H](CC[C@H](O[C@@H]5O[C@H](CO[C@@H]6O[C@H](CO)[C@@H](O)[C@H](O)[C@H]6O)[C@@H](O)[C@H](O)[C@H]5O)C4(C)C)[C@]3(C)[C@H](O)C[C@]12C [Mogroside V] | 94.9% and 96.3% | 101% | 92.7% | 104% | 104% | 104% | 103% | 97.7%

Row | Structure (SMILES) | cell viability (K562; SRSF2 genotype: SRSF2 P95H/wt) | cell viability (K562; SRSF2 genotype: SRSF2 wt/wt) | cell viability (MARIMO; SRSF2 genotype: SRSF2 P95H/wt) | cell viability (MARIMO; SRSF2 genotype: SRSF2 wt/wt) | cell viability (MOLM14; SRSF2 genotype: SRSF2 P95H/wt) | cell viability (MOLM14; SRSF2 genotype: SRSF2 wt/wt) | cell viability (OCI-AML2; SRSF2 genotype: P95H/wt) | cell viability (OCI-AML2; SRSF2 genotype: wt/wt)
22 | O=C1c2ccc(Nc3ccc(F)cc3F)cc2CCc2ccc(OC[C@H](O)CO)cc21 [Skepinone-L] | 84.7% and 79.7% | 77.7% | 91.7% | 100% | 104% | 102% | 77.2% | 73.7%
23 | O=c1c2ccccc2nc(C=Cc2cccnc2)n1Cc1ccccc1 | 86.8% and 86.9% | 79.8% | 74.3% | 90.1% | 78.5% | 82.6% | 78.4% | 75.9%
24 | OC[C@H]1O[C@@H](Oc2c(O)cc(O)cc2/C=C/c2ccc(O)cc2)[C@H](O)[C@@H](O)[C@@H]1O [Astragalus polyphenols] | 91% and 89.8% | 88.5% | 82.9% | 96.1% | 67.9% | 80.4% | 76.8% | 84.5%
25 | O=C(CCCCc1ccc2c(c1)OCO2)N1CCCCC1 [Tetrahydropiperine] | 91.7% and 93.2% | 97.2% | 88.6% | 102% | 89.8% | 93.9% | 85% | 88.3%
26 | C=CCNC(N)=S [Allylthiourea] | 98.8% and 95.9% | 107% | 108% | 112% | 101% | 104% | 99.8% | 110%
27 | O[C@@H](COc1cccc2ncccc12)CN1CCN([C@@H]2c3ccccc3[C@@H]3[C@H](c4ccccc42)C3(F)F)CC1 | 60.6% and 54.3% | 54.9% | 56.6% | 55.6% | 39.8% | 36.2% | 39.2% | 40.7%
28 | CC(C)C(=O)Nc1ccc([N+](=O)[O-])c(C(F)(F)F)c1 [Flutamide (Eulexin)] | 92.3% and 90.8% | 101% | 90.3% | 92.3% | 96.8% | 95.4% | 90.5% | 90.1%
29 | C[C@@H]1COCCN1c1cc(C2([S@](C)(=N)=O)CC2)nc(-c2cc[nH]c3nccc2-3)n1 | 15.9% and 23.3% | 15.3% | 19.2% | 20.1% | 11.1% | 5.99% | 10.6% | 12%
30 | O=C1C(N(CO)C(=O)NCO)N(CO)C(=O)N1CO (stereo unspecified) [Diazolidinyl urea] | 96.3% and 98.6% | 106% | 98.9% | 98.3% | 93.8% | 104% | 111% | 129%
31 | Cc1cc(C)c(CNC(=O)c2cc(-c3ccc(N4CCN(C)CC4)nc3)cc3c2c(C)cn3C(C)C)c(=O)[nH]1 | 83.8% and 78.9% | 86% | 90.1% | 94.2% | 80.4% | 83.3% | 70.6% | 82.2%
32 | CC(C)=C1CC[C@@H](C)CC1=O [Pulegone] | 95.9% and 92.3% | 93% | 101% | 95.6% | 98.1% | 96.3% | 96% | 98.7%
33 | CC(C(=O)O)c1ccc2c(c1)CC(=O)c1ccccc1S2 (stereo unspecified) [Zaltoprofen] | 102% and 98.4% | 97.7% | 96.8% | 103% | 99.1% | 98.8% | 94.4% | 104%
34 | Nc1ncnc2c1c(-c1cnc3[nH]ccc3c1)nn2C1CCCC1 | 6.97% and 21.9% | 9.11% | 27.8% | 26.9% | 9.21% | 13.2% | 2.15% | 7.66%
35 | Nc1nc(Cl)nc2c1ncn2[C@H]1C[C@H](O)[C@@H](CO)O1 [Cladribine] | 94.3% and 104% | 101% | 12.2% | 8.19% | 2.38% | 0.54% | 4.93% | 4.28%
36 | COc1ccc(Cn2c3ncnc4c(ncn4Cc4ccc(OC)cc4)c-3nc2=O)cc1 | 1.11% and 1.3% | 0.98% | 4.49% | 17.2% | 9.44% | 2.32% | 4.12% | 5.63%
37 | CCCc1cc2c(N3CCN(C4=NCC(C)(C)S4)CC3)ncnc2s1 [MI-2 (Menin-MLL inhibitor)] | 73.4% and 74.9% | 71.4% | 62.1% | 57.1% | 76.2% | 84.1% | 45.1% | 53.3%
38 | CC[C@H]1OC(=O)[C@H](C)[C@@H](O[C@H]2C[C@@](C)(OC)[C@@H](O)[C@H](C)O2)[C@H](C)[C@@H](O[C@@H]2O[C@H](C)C[C@H](N(C)C)[C@H]2O)[C@](C)(O)C[C@@H](C)CN[C@H](C)[C@@H](O)[C@]1(C)O [Azathramycin] | 104% and 112% | 115% | 107% | 104% | 109% | 108% | 111% | 97.8%
39 | CNc1cccc(CCOc2ccc3c(c2)CN(CC(F)(F)F)C(=O)[C@H](CC(=O)O)C3)n1 | 101% | 91.5% | 96.1% | 102% | 97.7% | 98.6% | 100% | 106%
40 | C[C@]12C=CC(=O)C=C1CC[C@H]1[C@@H]3C[C@@H](O)[C@](O)(C(=O)CO)[C@@]3(C)C[C@H](O)[C@@]12F [Triamcinolone (Aristocort)] | 107% | 106% | 100% | 108% | 107% | 98.3% | 110% | 122%
41 | Cn1cc(C[C@@H](N)C(=O)O)c2ccccc21 [Indoximod (NLG-8189)] | 95.8% and 103% | 95.7% | 98.4% | 103% | 103% | 98.9% | 102% | 104%
42 | Nc1ccc(C(=O)NCC(=O)O)cc1 [4-Aminohippuric Acid] | 97.6% and 98.4% | 98.2% | 92.9% | 102% | 95.7% | 97.4% | 92.8% | 103%
